Data from PubChem BioAssay (NCI).
The panel holds about 83,000 compounds, 20% with a hit somewhere; the sample as a whole holds those more often.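 For each line, cells grew in 96-well plates with the test compound present at a single concentration for 48 hours.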 Active and inactive are the calls of the source. How the source made its calls: active means growth percent below 10; inactive means the rest.

How the values were obtained:
Assay in all cases: NCI-60 one-dose screen, 48 h (100 = growth as untreated, 0 = no growth, -100 = all killed)
Conditions in all cases: 10 µM unless noted
[1] = tested on: HCT-15 colon
[2] = tested on: HT29 colon
[3] = tested on: SNB-75 CNS
[4] = tested on: SNB-19 CNS
[5] = tested on: U251 CNS
[6] = tested on: PC-3 prostate
[7] = tested on: SK-MEL-5 melanoma
[8] = tested on: UACC-62 melanoma
[9] = tested on: LOX IMVI melanoma
[10] = tested on: SK-MEL-28 melanoma

Measured: growth

O=C(/C=C/c1ccccc1)c1cccc(O)c1
inactive: [1] 89.3% | [2] 110% | [3] 81.8% | [4] 96.1% | [5] 91.2% | [6] 94.2% | [7] 96.9% | [8] 81.1% | [9] 66.1% | [10] 104%

O=S(=O)(Oc1ccc(-c2cn3ccoc3n2)cc1)C1CCCCC1
inactive: [1] 62.7% | [2] 96.7% | [3] 124% | [4] 97.1% | [5] 104% | [6] 91.5% | [7] 91.1% | [8] 85.3% | [9] 100% | [10] 100%

COc1cc(C(C)=C(c2ccc(OCCN(C)C)cc2)c2ccc(OCCN(C)C)cc2)ccc1F
inactive: [1] 101% | [2] 108% | [3] 100% | [4] 98.2% | [5] 106% | [6] 110% | [7] 96.6% | [8] 97.8% | [9] 95.3% | [10] 109%

Cc1ccc(S(=O)(=O)NCCCNc2nccc(-c3[nH]c(-c4ccccc4)nc3-c3ccc(F)c(O)c3)n2)cc1
inactive: [1] 76% | [2] 96.2% | [3] 73.9% | [4] 107% | [5] 98.2% | [6] 69.5% | [7] 38.6% | [8] 18.7% | [9] 73.8% | [10] 38.3%

NS(=O)(=O)c1ccc(Nc2nc(Nc3ccccc3)nc(N3N=C(c4ccc(Cl)cc4)CC3c3ccc(Cl)cc3)n2)cc1 (stereo not given)
active: [2] 9.63%
inactive: [1] 36.6% | [3] 68% | [4] 61.1% | [5] 61.3% | [6] 43% | [7] 51.9% | [8] 97.6% | [9] 12.6% | [10] 47.1%

Cc1[nH]c(C(=O)Nc2ccc(S(=O)(=O)N3CCCCC3)cc2OCCOCCOCCOCCOCCOCCOCCOCCOCCOc2cc(S(=O)(=O)N3CCCCC3)ccc2NC(=O)c2[nH]c(C)c3c2CCCCC3=O)c2c1C(=O)CCCC2
active: [2] 4.45% | [3] -2.1% | [8] -32.5% | [9] -75.1%
inactive: [1] 30.9% | [4] 33.3% | [5] 24.3% | [6] 28.8% | [7] 14.8% | [10] 35.1%

Cn1ncc2ncc(-c3ccc4ncc(C#N)c(N5CCc6cc(F)c(Cl)cc65)c4c3)cc21
inactive: [1] 23.2% | [2] 41.4% | [4] 51.6% | [5] 48.6% | [6] 26% | [7] 39.5% | [8] 20.8% | [9] 19.3% | [10] 48.4%
active: [3] -1.84%

CCCCCCOC(=O)c1cc(-c2ccc(F)cc2)nc2ccccc12
inactive: [1] 94.8% | [2] 96.3% | [3] 69.9% | [4] 92.6% | [5] 101% | [6] 94.2% | [7] 99.7% | [8] 79% | [9] 91.3% | [10] 107%

CCCCN1C(=O)/C(=c2\sc3n(c2=O)C2C(NN=3)N(CC)C(=O)N2CC)c2cccc(C)c21 (stereo not given)
inactive: [1] 14.9% | [2] 16.5% | [3] 14.1% | [4] 39.4% | [5] 39.1% | [6] 34.4% | [7] 29.6% | [8] 38.7% | [9] 42.4% | [10] 68.2%

CC(=O)C1=C(C)NC(NNc2ccccc2)=NC1c1ccc([N+](=O)[O-])cc1 (stereo not given)
inactive: [1] 67.9% | [2] 96.5% | [3] 102% | [4] 87.8% | [5] 93.1% | [6] 79.3% | [7] 98.7% | [8] 52.8% | [9] 77.1% | [10] 102%

NC1CC2(CCN(c3cnc(C(=O)Nc4cc(F)cc5cccnc45)cn3)CC2)C1
active: [1] 3.7% | [2] 5.06% | [9] -17%
inactive: [3] 74.2% | [4] 83.1% | [5] 57.1% | [6] 76.6% | [7] 95.3% | [8] 95.4% | [10] 93.3%

CC(Nc1c(C#N)cnc2ccc(-c3cncc(O)c3)cc12)c1ccccc1 (stereo not given)
active: [1] 4.88% | [4] -6.67% | [5] 6.74% | [6] 9.41% | [7] -89.4% | [8] -51.2% | [9] 1.56% | [10] 3.08%
inactive: [2] 46.8% | [3] 10.5%

Cc1c(C(=O)/C=C/c2ccc(Cl)cc2)nnn1-c1ccc2oc(=O)ccc2c1
inactive: [1] 87.3% | [2] 101% | [3] 104% | [4] 96.3% | [5] 96.7% | [6] 92% | [7] 97.7% | [8] 83.6% | [9] 80.7% | [10] 106%

COc1ccc2sc(NC(=O)CCCCCCNC(=O)C(O)(O)C(F)(F)F)nc2c1
active: [1] 5.37% | [2] 5.06% | [5] -51.5% | [7] -82.2% | [8] -64.6% | [9] -81% | [10] 1.51%
inactive: [3] 41.4% | [4] 15.9% | [6] 34.1%

O=C(/C=C/c1cccc(Br)c1)c1cccc(OCCCCOc2cccc(C(=O)/C=C/c3cccc(Br)c3)c2)c1
inactive: [1] 108% | [2] 117% | [3] 96.8% | [4] 94.3% | [5] 105% | [6] 104% | [7] 99.4% | [8] 98.3% | [9] 96.6% | [10] 110%

COc1ccc(C2c3[nH]c4ccc(Cl)cc4c3CCN2c2oc(CO)nc2C#N)cc1 (stereo not given)
inactive: [1] 22.2% | [2] 22.9% | [3] 46.5% | [4] 51.9% | [5] 38.9% | [6] 41.3% | [7] 29.7% | [8] 39.3% | [9] 24.2% | [10] 60.1%

CC(=C(c1ccc(OCCCN(C)C)cc1)c1ccc(OCCCN(C)C)cc1)c1ccc(Cl)cc1
inactive: [1] 41.6% | [2] 45.7% | [3] 75.8% | [4] 92.9% | [5] 92.1% | [6] 87.5% | [7] 98.5% | [8] 101% | [9] 76.6% | [10] 99.2%

C=C(C)[C@@H]1CC[C@]2(C(=O)NC3CCCCC3)CC[C@]3(C)[C@H](CC[C@@H]4[C@@]5(C)CC[C@H](N)C(C)(C)[C@@H]5CC[C@]43C)[C@@H]12
inactive: [1] 39% | [2] 71.8% | [3] 83.9% | [4] 103% | [5] 88.8% | [6] 72.8% | [7] 92.7% | [8] 104% | [10] 109%
active: [9] -75.1%

COc1cc(-c2nc(-c3ccccc3)[nH]c2-c2ccnc(NCCCNS(=O)(=O)c3cccc(F)c3)n2)ccc1F
inactive: [1] 72.7% | [2] 83.2% | [3] 112% | [4] 107% | [5] 95.9% | [6] 62.9% | [7] 92% | [8] 99.8% | [9] 86.2% | [10] 100%

COc1ccccc1/C=C/C(=O)c1nnn(-c2ccc(F)cc2)c1C
active: [2] 4.8% | [9] 2.13%
inactive: [1] 22.9% | [3] 40.6% | [4] 63.2% | [5] 36.3% | [6] 68.9% | [7] 79.3% | [8] 59.4% | [10] 75.2%

C/C(=C(\c1ccc(O)cc1)c1ccc(OCCN2CCCCCC2)cc1)c1ccc(Cl)cc1
active: [1] -88.7% | [2] -72.8% | [3] -77.9% | [4] -20.6% | [5] -81.1% | [6] -69.9% | [7] -96% | [8] -85.1% | [9] -95.4% | [10] -84.1%

O=C1[C@@H]2Cc3c([nH]c4ccccc34)[C@H](c3ccc(Cl)cc3)N2C(=O)CN1C1CCN(Cc2ccccc2)CC1
inactive: [1] 35% | [2] 25% | [3] 43.8% | [4] 66% | [5] 56.5% | [6] 38.8% | [7] 62.3% | [8] 75.4% | [9] 20.7% | [10] 77.8%

CC1=C(C)C(=O)C(Nc2cccc(C(F)(F)F)c2)=C(Br)C1=O
active: [9] 6.64%
inactive: [1] 82.7% | [2] 106% | [3] 62.2% | [4] 91.1% | [5] 87.4% | [6] 71% | [7] 81.3% | [8] 80.8% | [10] 105%

C#C[C@]1(O)CC[C@H]2[C@@H]3CC=C4c5sc(Nc6cccc(F)c6)nc5CC[C@]4(C)[C@H]3CC[C@@]21C
active: [1] -28.6% | [2] -23.3% | [8] 5.77% | [9] -57.6%
inactive: [3] 24.1% | [4] 35.8% | [5] 10% | [6] 19.2% | [7] 42.6% | [10] 13.8%

Cc1cc(Br)ccc1-n1cc(C#N)c(N)c1C(=O)c1ccc(Br)cc1
inactive: [1] 97.6% | [2] 102% | [3] 95.6% | [4] 96.3% | [5] 99.9% | [6] 103% | [7] 95.7% | [8] 94.3% | [9] 96.6% | [10] 102%

CCOC(=O)c1ccccc1NC1=C(Cl)C(=O)c2nc(C)ccc2C1=O
inactive: [1] 91.7% | [2] 112% | [3] 81.1% | [4] 92.8% | [5] 104% | [6] 96.8% | [7] 99.9% | [8] 95% | [9] 98.7% | [10] 107%

O=C1Nc2ccccc2/C1=N\c1nnc(-c2ccccc2)o1
inactive: [1] 87.2% | [2] 99.2% | [3] 59.9% | [4] 91.5% | [5] 97.8% | [6] 79% | [7] 94.3% | [8] 79.7% | [9] 102% | [10] 106%
